Rows were chosen to be rich in hits. Some 4.5% of all compounds tested hit in one or more screens of this group.
Gli-Sufu antag: antagonists of Gli-Sufu signaling. Sufu-KO-LIGHT fibroblasts, Gli luciferase reporter luminescence. inhibition, % at 5 µM. actives 0.74% (n = 340,000). AID 588413;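 active = inhibition above about 55%, limit read from the data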
CSC inhib: blocks cancer stem cells; cancer stem cell-like cells viability, luminescence; AID 2717; actives 1.1% (n = 300,000); inhibition, % at 7.5 µM; in the data active = inhibition above about 75%; inconclusive = no clear call, values can overlap the other calls; tested in HMLE shEcad cells
Beta apoptosis: blocks beta cell apoptosis | INS-1E cytokine-induced death, ATP luminescence, 48 h; percent of positive-control rescue, neutral wells zero | protection from apoptosis, % (concentration not given with the values) | actives 0.8% (n = 300,000);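 active = Every replicate reaches about 75%, or at least half do and their mean reaches it too, limit read from the data; inconclusive = At least half of replicates reach the limit but their mean does not; inactive = Under half of replicates reach the limit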;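 also: higher means more ATP so stronger rescue from cytokine killing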
697 NFkB inh: lowers PMA/ionomycin-induced NF-kB signal in 697 B cells | 697 B-cell NF-kB luciferase reporter, 16 h | inhibition, % at 4 µM | AID 435022 | actives 0.33% (n = 330,000); in the data active = inhibition above about 35%
Mdm2 MdmX PPI: inhibitors of human Mdm2/MdmX interaction; SaOS-2 split-luciferase Mdm2/MdmX complementation, luminescence; inhibition, % at 8 µM; actives 3% (n = 330,000);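 active = inhibition of at least 50% at 8 µM in the primary screen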
Target sequence (O15151 whole entry, looked up): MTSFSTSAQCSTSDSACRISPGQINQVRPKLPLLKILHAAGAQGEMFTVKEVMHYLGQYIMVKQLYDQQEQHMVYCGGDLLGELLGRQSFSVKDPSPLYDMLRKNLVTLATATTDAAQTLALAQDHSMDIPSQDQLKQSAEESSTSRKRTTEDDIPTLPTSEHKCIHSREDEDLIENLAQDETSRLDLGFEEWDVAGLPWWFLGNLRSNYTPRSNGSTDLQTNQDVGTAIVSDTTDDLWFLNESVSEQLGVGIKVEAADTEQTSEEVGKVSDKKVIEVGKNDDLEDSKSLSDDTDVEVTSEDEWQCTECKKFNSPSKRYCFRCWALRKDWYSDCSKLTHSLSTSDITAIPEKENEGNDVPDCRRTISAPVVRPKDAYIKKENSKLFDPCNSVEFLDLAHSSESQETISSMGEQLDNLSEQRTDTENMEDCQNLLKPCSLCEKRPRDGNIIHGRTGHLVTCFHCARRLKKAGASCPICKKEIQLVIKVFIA
Target sequence (Q00987 whole entry, looked up): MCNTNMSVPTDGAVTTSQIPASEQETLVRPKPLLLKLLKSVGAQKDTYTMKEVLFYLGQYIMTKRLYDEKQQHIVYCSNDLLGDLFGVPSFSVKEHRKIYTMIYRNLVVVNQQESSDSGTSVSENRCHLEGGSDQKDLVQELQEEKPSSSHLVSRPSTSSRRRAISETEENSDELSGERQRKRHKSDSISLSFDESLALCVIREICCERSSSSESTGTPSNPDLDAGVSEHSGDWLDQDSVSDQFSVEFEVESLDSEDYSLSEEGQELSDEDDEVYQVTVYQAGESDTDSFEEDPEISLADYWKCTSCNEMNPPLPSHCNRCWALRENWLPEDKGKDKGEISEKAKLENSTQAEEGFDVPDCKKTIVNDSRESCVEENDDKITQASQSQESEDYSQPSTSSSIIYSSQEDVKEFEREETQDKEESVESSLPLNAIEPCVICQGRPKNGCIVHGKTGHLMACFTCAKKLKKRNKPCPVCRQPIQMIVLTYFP
Jurkat NFkB inh: lowers PMA/ionomycin-induced NF-kB signal in Jurkat cells | PMA/ionomycin-induced NF-kB luciferase reporter, luminescence | inhibition, % at 4 µM | actives 0.53% (n = 330,000); in the data active = inhibition above about 50%
Mdm2 MdmX conf: confirmation of human Mdm2/MdmX interaction inhibitors | shares compounds with Mdm2 MdmX PPI | Mdm2-MdmX binding, luminescent assay | inhibition, % at 8 µM | actives 55% (n = 10,000); in the data active = inhibition above about 40%
Full FLuc ctr: counter-screen for Mdm2/MdmX inhibitors: full-length luciferase. shares compounds with Mdm2 MdmX PPI. SaOS-2 full-length luciferase counterscreen, luminescence. inhibition, % at 8 µM. actives 77% (n = 6,200). AID 504607;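 active = mean inhibition at 8 µM reaching about 37%, which flags the compound as non-specific, limit read from the data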;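 also: p53-null SaOS-2 cells with luciferase driven by a doxycycline-inducible promoter; compound on cells about two nights before reading with doxycycline added after day one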
Of the large screens only hits and unclear results are named; the others gave an inactive call (follow-up assays come after a bar, where shown).

O=C(Nc1cccnc1Cl)c1cccs1	none
CCCCN(C)CC(O)Cn1cc(/C=C/C(=O)c2ccc(C)cc2)c2ccccc21 (stereo not given)	CSC inhib 82, Mdm2 MdmX PPI 74 | Mdm2 MdmX conf inactive
COc1ccc(/C=N/NC(=O)c2cc3c(OC)ccc(OC)c3[nH]2)cc1O	Mdm2 MdmX PPI 61.1 | Mdm2 MdmX conf 47.5 | Full FLuc ctr 90.5
COc1cc2nc(SCc3c(C)noc3C)n(CCC3=CCCCC3)c(=O)c2cc1OC	Mdm2 MdmX PPI 87 (no result: Beta apoptosis) | Mdm2 MdmX conf 52 | Full FLuc ctr 50
Cc1nc2scc(C)n2c(=O)c1S(=O)(=O)NCC1CCN(Cc2ccc(F)cc2)CC1	none
CC(NCC(O)COC1CCC(C(C)(C)C)CC1)c1ccccc1 (stereo not given)	Mdm2 MdmX PPI 55 (no result: CSC inhib) | Mdm2 MdmX conf inactive | Full FLuc ctr 77
CCOC(=S)SCC(=O)Nc1nc(-c2ccc(Br)cc2)cs1	CSC inhib 85, Mdm2 MdmX PPI 84 | Mdm2 MdmX conf 76 | Full FLuc ctr 102
CC(O)[C@H]1CN=C(N)N1CCc1cc(C(F)(F)F)cc(C(F)(F)F)c1 (stereo not given in full)	none
COc1cccc(CCc2nnc(CCC(=O)N3CCCC3c3nccs3)o2)c1 (stereo not given)	none
Cc1cc(NC(=O)C(C)SCC(=O)N(Cc2ccccc2)c2ccccc2)no1 (stereo not given)	Mdm2 MdmX PPI 66.9 | Mdm2 MdmX conf 45.2 | Full FLuc ctr 109.7
O=[N+]([O-])c1ccc(Sc2nnnn2-c2ccccc2)c(Cl)c1	none
CC(=O)Nc1ccc(C(=O)OCC(=O)/C(C#N)=C(\C)N)cc1	none (no result: CSC inhib)
Cc1cc([N+](=O)[O-])ccc1NC(=O)CCC(=O)N1CCCCCC1	none
CC(OC(=O)/C=C/c1ccc2ccccc2n1)C(=O)NCc1ccccc1 (stereo not given)	Mdm2 MdmX PPI 54 | Mdm2 MdmX conf inactive
Cc1cccc(OCc2ccccc2)n1	none (no result: CSC inhib, Beta apoptosis, 697 NFkB inh, Mdm2 MdmX PPI, Jurkat NFkB inh)
CNc1cc([N+](=O)[O-])ccc1N/C=C/C(=O)c1cccs1	none (no result: CSC inhib)
COc1cc(C(=O)Nc2cc3c(cc2N2CCCCC2)n(C)c(=O)n3C)cc(OC)c1OC	Mdm2 MdmX PPI 78 | Mdm2 MdmX conf 44 | Full FLuc ctr 72
O=C(NCCc1ccccc1)[C@@H]1CC=C[C@@H]2CCN(C3CCCCC3)C(=O)[C@@H]21	none
N/C(Cn1cncn1)=N\OC(=O)c1ccc(Cl)cc1	Mdm2 MdmX PPI 51 | Mdm2 MdmX conf inactive
COC(=O)c1ccc(COc2ccccc2/C=C(\C#N)C(=O)Nc2c(C)cccc2C)cc1	CSC inhib 101.6, Beta apoptosis 106.9, Mdm2 MdmX PPI 93.4 | Mdm2 MdmX conf 52.9 | Full FLuc ctr 41.8
Cc1ccc(C)c(OCc2nnc(NC(=O)c3ccc4c(c3)OCO4)s2)c1	Mdm2 MdmX PPI 69 | Mdm2 MdmX conf inactive
COc1cccc(C(=O)/C=C/Nc2ccc(NC(C)=O)cc2)c1	none
N#CC(c1ccccc1)c1ccc2c(C(F)(F)F)cc(C(F)(F)F)nc2n1 (stereo not given)	Beta apoptosis 93, Mdm2 MdmX PPI 68 | Mdm2 MdmX conf inactive
O=S(=O)(c1ccc2c(c1)CCN2)N1CCCC1	none (no result: CSC inhib)
Nc1cc(OC(=O)c2ccc(F)cc2)nn1S(=O)(=O)c1ccccc1	none
O=C(NC1CCN(CC(=O)N(c2ccccc2)c2ccccc2)CC1)c1ccc([N+](=O)[O-])cc1	none
CC(C)(C)c1ccc(-n2nc(C#N)c(Cl)cc2=O)cc1	Mdm2 MdmX PPI 100.3 (no result: CSC inhib, Beta apoptosis) | Mdm2 MdmX conf 100.2 | Full FLuc ctr inactive
O=C(Cc1ccc(Cl)cc1Cl)NCc1cccnc1	none
CCc1cc2ccc(OC)cc2nc1SCC(=O)Nc1cc(C)on1	Mdm2 MdmX PPI 50 | Mdm2 MdmX conf inactive
NS(=O)(=O)c1ccc(N=Nc2c(-c3ccccc3)[nH]n(-c3nc(-c4ccccc4)cs3)c2=O)cc1	Mdm2 MdmX PPI 81 | Mdm2 MdmX conf inactive
CN(C)c1ccc(C(CNC(=O)c2ccc(-c3ccccc3)cc2)N2CCOCC2)cc1 (stereo not given)	none (no result: Gli-Sufu antag, Beta apoptosis)

Source: PubChem
